{
  "source": "paper PMC4336329",
  "about": "(PLoS ONE, 2015)",
  "note": "Out of some 310,000 compounds screened, about 14,000 (4.5%) showed an effect of 50% or more. Effects have a minus sign here. Only a selection was taken, and strong results are over-represented in it overall.",
  "data": [
    {"biological_target": "human ether-à-go-go-related gene (hERG) potassium channel (human, UniProt Q12809)", "sequence (Q12809 whole entry, looked up)": "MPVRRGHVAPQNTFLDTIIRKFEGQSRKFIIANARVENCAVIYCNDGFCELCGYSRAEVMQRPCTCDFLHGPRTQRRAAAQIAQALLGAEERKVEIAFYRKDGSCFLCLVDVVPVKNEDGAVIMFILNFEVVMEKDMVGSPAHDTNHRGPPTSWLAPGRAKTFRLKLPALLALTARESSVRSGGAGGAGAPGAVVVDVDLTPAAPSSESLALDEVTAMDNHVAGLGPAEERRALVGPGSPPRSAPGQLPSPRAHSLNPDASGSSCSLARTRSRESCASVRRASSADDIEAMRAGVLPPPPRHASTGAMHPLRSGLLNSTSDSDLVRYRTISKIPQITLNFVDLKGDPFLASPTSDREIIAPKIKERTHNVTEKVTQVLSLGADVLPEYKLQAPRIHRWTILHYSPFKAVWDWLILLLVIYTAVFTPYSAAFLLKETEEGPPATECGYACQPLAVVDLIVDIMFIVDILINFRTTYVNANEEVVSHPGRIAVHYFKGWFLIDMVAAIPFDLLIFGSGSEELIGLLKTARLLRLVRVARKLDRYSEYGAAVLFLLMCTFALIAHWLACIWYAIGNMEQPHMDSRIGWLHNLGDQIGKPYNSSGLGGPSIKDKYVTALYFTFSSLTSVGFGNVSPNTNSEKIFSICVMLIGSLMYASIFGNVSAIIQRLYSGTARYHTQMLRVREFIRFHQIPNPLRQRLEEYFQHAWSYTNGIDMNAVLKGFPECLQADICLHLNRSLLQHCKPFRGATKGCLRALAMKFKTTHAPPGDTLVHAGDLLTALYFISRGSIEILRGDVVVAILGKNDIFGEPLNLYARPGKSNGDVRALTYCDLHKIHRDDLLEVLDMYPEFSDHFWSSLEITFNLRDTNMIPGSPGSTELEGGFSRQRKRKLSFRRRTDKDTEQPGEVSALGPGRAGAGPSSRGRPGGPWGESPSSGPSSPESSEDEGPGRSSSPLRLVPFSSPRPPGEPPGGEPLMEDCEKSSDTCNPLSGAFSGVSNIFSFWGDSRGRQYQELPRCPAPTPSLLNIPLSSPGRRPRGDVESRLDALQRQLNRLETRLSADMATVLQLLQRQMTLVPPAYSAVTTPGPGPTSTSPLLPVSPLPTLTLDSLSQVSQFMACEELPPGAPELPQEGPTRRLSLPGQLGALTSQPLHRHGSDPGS", "assay": "primary screen, population patch clamp on CHO cells stably expressing hERG; higher = less effect of the substance", "units": {"hERG current change (%, negative = inhibition) at 10uM": "%"}, "values": [
      {"compound": "CC(=O)c1ccccc1C(=O)N(C)C1CCCN(Cc2ccccc2F)C1", "note": "(stereo not shown);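 further: peak tail current of the secondary pulse compared with the same well before compound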", "hERG current change (%, negative = inhibition) at 10uM": 15.2},
      {"compound": "C/C(=N\\Nc1nnc2c3ccccc3n(C)c2n1)c1ccc(C)o1", "hERG current change (%, negative = inhibition) at 10uM": -52.4},
      {"compound": "CC1CN(CCc2ccccc2)c2nc3c(c(=O)n(C)c(=O)n3C)n2C1", "note": "(stereo not shown)", "hERG current change (%, negative = inhibition) at 10uM": -33.9},
      {"compound": "COc1ccc(S(=O)(=O)CCC(=O)N2CCN(c3ccc(C(C)=O)cc3)CC2)cc1", "hERG current change (%, negative = inhibition) at 10uM": -45.9},
      {"compound": "OCCCNc1nnc(-c2ccccc2)c2ccccc12", "hERG current change (%, negative = inhibition) at 10uM": 2.95},
      {"compound": "Cc1ccc(/C=N/NC(=O)CN2CCN(Cc3ccccc3)CC2)s1", "hERG current change (%, negative = inhibition) at 10uM": -55.8},
      {"compound": "CCN1CCN(C(=S)c2ccc(OC)cc2)CC1", "hERG current change (%, negative = inhibition) at 10uM": -64.8},
      {"compound": "OCCC1CN(Cc2cccc3c2OCO3)CCN1C1CCCCC1", "note": "(stereo not shown)", "hERG current change (%, negative = inhibition) at 10uM": -9.67},
      {"compound": "CCN(C(=O)Cn1cnc2cc([N+](=O)[O-])ccc2c1=O)C1CCS(=O)(=O)C1", "note": "(stereo not shown)", "hERG current change (%, negative = inhibition) at 10uM": 1.53},
      {"compound": "COc1ccc(S(=O)(=O)N2CCC(C(=O)NCCC3=CCCCC3)CC2)cc1C", "hERG current change (%, negative = inhibition) at 10uM": -56.2},
      {"compound": "Oc1cccc(Nc2ncnc3ccccc23)c1", "hERG current change (%, negative = inhibition) at 10uM": 3.18},
      {"compound": "CC(=O)Nc1ccc(C(=O)OCC(=O)NCc2ccccc2)cc1", "hERG current change (%, negative = inhibition) at 10uM": 11.9},
      {"compound": "O=[N+]([O-])c1ccc(S(=O)(=O)N2CCN=C2SCc2cccnc2)cc1", "hERG current change (%, negative = inhibition) at 10uM": -68.1},
      {"compound": "CCN(CC)C(=O)CSc1nnc([C@H](CCSC)NC(=O)OC(C)(C)C)o1", "hERG current change (%, negative = inhibition) at 10uM": -8.26},
      {"compound": "O=C(NCCc1ccccc1Cl)c1cc(COc2ccc(F)cc2F)on1", "hERG current change (%, negative = inhibition) at 10uM": 7.59},
      {"compound": "CCn1c(-c2ccc([N+](=O)[O-])cc2)n[nH]c1=S", "hERG current change (%, negative = inhibition) at 10uM": 9.07},
      {"compound": "COc1ccc(OCc2nc(N)nc(Nc3ccccc3)n2)cc1", "hERG current change (%, negative = inhibition) at 10uM": -4.98},
      {"compound": "NS(=O)(=O)c1ccc(CCNC(=O)CCS(=O)(=O)c2ccc(Br)cc2)cc1", "hERG current change (%, negative = inhibition) at 10uM": 19.2},
      {"compound": "CC12CC[C@H]3[C@@H](CCC4(O)C[C@H](O)CCC34/C=N/NC(=O)c3ccccc3Cl)C1(O)CCC2C1=CC(=O)OC1", "note": "(stereo partly shown)", "hERG current change (%, negative = inhibition) at 10uM": 9.69},
      {"compound": "O=C(CNC(=O)c1ccco1)OC(C(=O)c1ccccc1)c1ccccc1", "note": "(stereo not shown)", "hERG current change (%, negative = inhibition) at 10uM": 0.438},
      {"compound": "O=C(Nc1ccc(N2CCOCC2)cc1N1CCOCC1)c1ccc([N+](=O)[O-])cc1", "hERG current change (%, negative = inhibition) at 10uM": 2.51},
      {"compound": "O=c1[nH]c(=S)n(Cc2ccc(F)cc2)c(O)c1C=NCCCn1ccnc1", "hERG current change (%, negative = inhibition) at 10uM": -60.3},
      {"compound": "CC(=O)N1CCN(C(=O)c2cc(-c3ccc(C)o3)nc3ccccc23)CC1", "hERG current change (%, negative = inhibition) at 10uM": -10.1},
      {"compound": "COc1cc(C(=O)NCCN2CCOCC2)cc(OC)c1OC", "hERG current change (%, negative = inhibition) at 10uM": 8.25},
      {"compound": "Cn1cc(CN2CCCC(C(=O)c3ccc(-c4ccccc4)cc3)C2)cn1", "note": "(stereo not shown)", "hERG current change (%, negative = inhibition) at 10uM": -34.4},
      {"compound": "C=CCn1c(SCC(=O)NC2CC2)nc2sc(CC)cc2c1=O", "hERG current change (%, negative = inhibition) at 10uM": -54.6},
      {"compound": "CCOc1ccccc1Cn1c(=O)sc2ccccc21", "hERG current change (%, negative = inhibition) at 10uM": 7.43},
      {"compound": "O=C(Nc1cc(-c2nn(CC(=O)N3CCCCC3)c(=O)c3ccccc23)ccc1N1CCOCC1)c1ccc(Cl)cc1", "hERG current change (%, negative = inhibition) at 10uM": -52.6},
      {"compound": "Cc1nn(Cc2ccc(Cl)cc2)c2sc(C(=O)OCC(N)=O)cc12", "hERG current change (%, negative = inhibition) at 10uM": -52.1},
      {"compound": "CC1=C(C(=O)OC(C)C)C(c2cncc(-c3ccc(F)cc3)c2)C(C#N)=C(N)O1", "note": "(stereo not shown)", "hERG current change (%, negative = inhibition) at 10uM": -28.6},
      {"compound": "Cc1ccc(NC(=O)NCC(c2ccccc2)N(C)C)cc1", "note": "(stereo not shown)", "hERG current change (%, negative = inhibition) at 10uM": 12.4},
      {"compound": "C/C(=N/NC(=O)c1cc(C(C)C)[nH]n1)c1cccs1", "hERG current change (%, negative = inhibition) at 10uM": 7.16},
      {"compound": "N=c1c(C(=O)NCC2CCCO2)cc2c(=O)n3ccccc3nc2n1Cc1ccc(Cl)cc1", "note": "(stereo not shown)", "hERG current change (%, negative = inhibition) at 10uM": -77.2},
      {"compound": "COC(=O)C1=C(c2c(C)noc2C)C[C@@H]2CC[C@H]1N2C(=O)N1CCCCC1", "hERG current change (%, negative = inhibition) at 10uM": 17.1}
    ]}
  ]
}
